Reference: PubChem BioAssay (NCATS)
“And” between values parts separate entries of the source, which are not always exact repeats. Equal values may be shown once. Records with an inconclusive call do not appear. Values without a mark were called inactive. The source made the active and inactive calls. The call rests on the fitted dose curve; in most records, active means well fitted cell-killing curve with a large enough effect; inconclusive means small, poorly fitted or top-dose-only effect; inactive means flat fitted curve, though single readings scatter.

Experiment: Cellular viability qHTS for adrenocortical cancer (ACC) cell line NCI-H295R (AID 1963990); further: nearly all actives have a fitted effect of over 60% in size;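 on activity change, negative = viability loss: 0% = DMSO only wells and -100% = full killing with cytotoxic reference compound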
Details: CellTiter-Glo ATP luminescence, 48 h; series mostly up to 46.1 µM; activity change, negative = viability loss: at the top concentration
Method in brief: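 Adrenocortical carcinoma cells, suspended at 300 000 cells/mL in serum-free DMEM plus ITS, rested overnight before pin transfer of compound. After two days' incubation, ATP-dependent luminescence was recorded and curve-fitted.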
Potency means the concentration at half of the fitted maximal effect.

Row | Compound | Potency | activity change, negative = viability loss
1 | O=P1(N(CCCl)CCCl)NCCCO1 (stereo not drawn) | inactive | –
2 | CC1OC(C)OC(C)O1 (stereo not drawn) | – | 1.98%
3 | C[C@@H]1CN(C2CCC(C#N)(c3ccc(F)cc3)CC2)CC[C@]1(C(=O)O)c1ccccc1 (stereo partly drawn) | – | -1.09%
4 | COC(=O)[C@@H](N)CCCN/C(N)=N/[N+](=O)[O-] | – | -14%
5 | CCC1(c2ccccc2)CCC(=O)NC1=O (stereo not drawn) | – | -0.352%
6 | CCN(CC)CCOC(=O)C(O)(c1ccccc1)c1ccccc1 | – | -3.92%
7 | COc1ccccc1N1CCNCC1 | – | -4.23%
8 | C[C@@H](C1CC[C@@]2(O)C3=CC(=O)[C@@H]4C[C@@H](O)[C@@H](O)C[C@]4(C)[C@H]3CC[C@]12C)[C@H](O)CCC(C)(C)O (stereo partly drawn) | – | -3.42%
9 | C=CCN1CC[C@]23c4c5ccc(O)c4O[C@H]2C(=O)CC[C@@]3(O)[C@H]1C5 | – | 0.895%
10 | CCS(=O)(=O)C(C)(C)S(=O)(=O)CC | – | -14.3%
11 | CC(CC(C(N)=O)(c1ccccc1)c1ccccc1)N(C)C (stereo not drawn) | – | -9.19%
12 | C[C@@H]1O[C@@H](O[C@H]2C[C@@H](O)[C@]3(CO)[C@H]4[C@H](O)C[C@]5(C)[C@@H](C6=CC(=O)OC6)CC[C@]5(O)[C@@H]4CC[C@]3(O)C2)[C@H](O)[C@H](O)[C@H]1O | 36.6 nM (active) and 56.2 nM (active) | –
13 | O=C(O)c1ccc(=O)[nH]c1 | – | -1.53%
14 | O=C1CC[C@@]2(O)[C@H]3Cc4ccc(O)c5c4[C@@]2(CCN3CC2CC2)[C@H]1O5 | inactive | –
15 | ClCCN1CCCC1 | – | -26.1%
16 | CCNc1nc(Cl)nc(NCC)n1 | – | -16.9%
17 | CN[C@@H](C)[C@H](O)c1ccccc1 | – | -2.39%

Row | Compound | Potency | activity change, negative = viability loss
18 | COC(=O)C1=CCCN(C)C1 | – | 1.69%
19 | CC1NCCOC1c1ccccc1 (stereo not drawn) | – | -1.27%
20 | COP(=S)(OC)Oc1cc(Cl)c(Cl)cc1Cl | – | -6.16%
21 | NP(N)(=O)NC(=O)c1ccc(F)cc1 | – | -3.13%
22 | CC(C)(N)Cc1ccc(Cl)cc1 | – | -14.1%
23 | NCc1cccnc1 | – | 7.63%
24 | C1CN2CCC1CC2 | – | -2.9%
25 | CCC(C)C(C)(COC(N)=O)COC(N)=O (stereo not drawn) | – | 1.25%
26 | Cc1ccc(Cl)c(O)c1 | – | -18.9%
27 | NC(=O)OCCCc1ccccc1 | – | -5.22%
28 | CC[N+]1(CCOC(=O)C(O)(c2ccccc2)c2ccccc2)CCCCC1 | – | 8.75%
29 | O=C(O)COc1ccccc1 | – | -21.5%
30 | NCC(CC(=O)O)c1ccc(Cl)cc1 (stereo not drawn) | – | -4.36% [at 0.587 µM]
31 | O=C(CCCCl)c1ccc(F)cc1 | – | -2.22%
32 | Oc1cccc2cccnc12 | – | -14.6%
33 | O=c1[nH]oc2c1CCNC2 | – | 2.99%
